From PubChem BioAssay
Activity calls are given as the source filed them.

Legend:
[1] = system: PRMT1 (protein arginine N-methyltransferase 1); test: small molecules binding arginine methyltransferase PRMT1 – biochemical, small-molecule microarray, 635 nm fluorescence, primary screen (AID 1088); details: higher = more signal;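 further: binding of Prmt1 protein to compounds spotted on small-molecule microarray slides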
[2] = growth effects on S. cerevisiae YJM789 – YJM789 clinical isolate, OD600, 24 h, basal, primary screen (AID 1089); details: higher = more signal, called active from +8 up or from −8 down;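 further: growth of clinical yeast isolate S. cerevisiae YJM 789 seeded 1000 cells per well; test concentration not given here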
[3] = S. pombe growth modifiers, basal conditions – strain 972, OD600, 24 h, no modulator, primary screen (AID 1090);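 further: basal condition with compound alone and no growth modifier present; test concentration not given here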; details: S. pombe 972 growth, higher = more signal, called active from +8 up or from −8 down
[4] = budding yeast growth modifiers under rapamycin – strain BY4716, OD600, 96 h, primary screen (AID 1091); further: test concentration not given here; details: S. cerevisiae BY4716 + rapamycin, higher = more signal, called active from +8 up or from −8 down
[5] = biological target: Torsin-1A-interacting protein 2 (Homo sapiens) (UniProt Q8NFQ8); test: small molecules binding lysate-expressed LULL1 – cell lysate, human LULL1 lysate, 635/667 nm fluorescence, primary screen (AID 1092); details: small-molecule microarray, hLULL1 lysate binding, 635 nm fluorescence; higher = more signal;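 further: probe is lysate of COS7 cells overexpressing human LULL1; score merges per-feature 667 nm fluorescence with signal-to-noise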
[6] = optical density change of DRC41 E. coli – strain DRC41, OD650, 24 h, E. coli filamentation project, primary screen (AID 1093);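 further: MC1000 strain lacking acrAB efflux and sulA so SOS filamentation is blocked; test concentration not given here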; details: E. coli DRC41 growth, higher = more signal, called active from +8 up or from −8 down
[7] = probe aLefty2 binding to arrayed compounds – biochemical, biotinylated probe, 635/667 nm fluorescence, primary screen (AID 1094); details: small-molecule microarray, higher = more signal;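 further: score merges spot fluorescence near 667 nm with spot signal-to-noise ratio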
[8] = system: Noggin (protein binding on small-molecule microarray); test: small molecules binding Noggin protein – biochemical, 635/667 nm fluorescence, primary screen (AID 1095); details: 635 nm fluorescence, higher = more signal;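 further: score merges 667 nm feature fluorescence with signal to noise over triplicate slides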
[9] = biological target: Neurogenic locus notch homolog protein 3 (Homo sapiens) (UniProt Q9UM47); test: small molecules binding NOTCH3 protein – biochemical, 635/667 nm fluorescence, primary screen (AID 1096); details: small-molecule microarray, 635 nm fluorescence, higher = more signal
[10] = probe aEGFR binding to arrayed compounds – biochemical, biotinylated probe, 635/667 nm fluorescence, primary screen (AID 1097); details: small-molecule microarray, higher = more signal;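 further: probe is a biotinylated anti-EGFR antibody binding compounds printed on slides; score combines fluorescence near 667 nm and signal to noise of each spot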

Sequence of Torsin-1A-interacting protein 2 (Homo sapiens) (Q8NFQ8 whole entry, looked up): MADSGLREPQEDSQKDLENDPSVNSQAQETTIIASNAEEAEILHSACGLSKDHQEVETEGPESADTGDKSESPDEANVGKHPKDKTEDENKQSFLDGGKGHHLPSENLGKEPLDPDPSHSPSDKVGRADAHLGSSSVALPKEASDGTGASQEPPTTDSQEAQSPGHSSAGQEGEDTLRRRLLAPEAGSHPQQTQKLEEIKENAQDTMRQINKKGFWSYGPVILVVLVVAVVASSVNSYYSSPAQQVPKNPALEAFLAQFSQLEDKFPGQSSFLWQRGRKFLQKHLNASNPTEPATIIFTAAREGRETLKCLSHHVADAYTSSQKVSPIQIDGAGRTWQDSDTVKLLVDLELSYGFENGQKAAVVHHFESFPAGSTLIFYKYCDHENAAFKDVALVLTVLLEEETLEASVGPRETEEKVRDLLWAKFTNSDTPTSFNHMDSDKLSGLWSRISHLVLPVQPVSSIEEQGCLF
Sequence of Neurogenic locus notch homolog protein 3 (Homo sapiens) (Q9UM47 whole entry, looked up): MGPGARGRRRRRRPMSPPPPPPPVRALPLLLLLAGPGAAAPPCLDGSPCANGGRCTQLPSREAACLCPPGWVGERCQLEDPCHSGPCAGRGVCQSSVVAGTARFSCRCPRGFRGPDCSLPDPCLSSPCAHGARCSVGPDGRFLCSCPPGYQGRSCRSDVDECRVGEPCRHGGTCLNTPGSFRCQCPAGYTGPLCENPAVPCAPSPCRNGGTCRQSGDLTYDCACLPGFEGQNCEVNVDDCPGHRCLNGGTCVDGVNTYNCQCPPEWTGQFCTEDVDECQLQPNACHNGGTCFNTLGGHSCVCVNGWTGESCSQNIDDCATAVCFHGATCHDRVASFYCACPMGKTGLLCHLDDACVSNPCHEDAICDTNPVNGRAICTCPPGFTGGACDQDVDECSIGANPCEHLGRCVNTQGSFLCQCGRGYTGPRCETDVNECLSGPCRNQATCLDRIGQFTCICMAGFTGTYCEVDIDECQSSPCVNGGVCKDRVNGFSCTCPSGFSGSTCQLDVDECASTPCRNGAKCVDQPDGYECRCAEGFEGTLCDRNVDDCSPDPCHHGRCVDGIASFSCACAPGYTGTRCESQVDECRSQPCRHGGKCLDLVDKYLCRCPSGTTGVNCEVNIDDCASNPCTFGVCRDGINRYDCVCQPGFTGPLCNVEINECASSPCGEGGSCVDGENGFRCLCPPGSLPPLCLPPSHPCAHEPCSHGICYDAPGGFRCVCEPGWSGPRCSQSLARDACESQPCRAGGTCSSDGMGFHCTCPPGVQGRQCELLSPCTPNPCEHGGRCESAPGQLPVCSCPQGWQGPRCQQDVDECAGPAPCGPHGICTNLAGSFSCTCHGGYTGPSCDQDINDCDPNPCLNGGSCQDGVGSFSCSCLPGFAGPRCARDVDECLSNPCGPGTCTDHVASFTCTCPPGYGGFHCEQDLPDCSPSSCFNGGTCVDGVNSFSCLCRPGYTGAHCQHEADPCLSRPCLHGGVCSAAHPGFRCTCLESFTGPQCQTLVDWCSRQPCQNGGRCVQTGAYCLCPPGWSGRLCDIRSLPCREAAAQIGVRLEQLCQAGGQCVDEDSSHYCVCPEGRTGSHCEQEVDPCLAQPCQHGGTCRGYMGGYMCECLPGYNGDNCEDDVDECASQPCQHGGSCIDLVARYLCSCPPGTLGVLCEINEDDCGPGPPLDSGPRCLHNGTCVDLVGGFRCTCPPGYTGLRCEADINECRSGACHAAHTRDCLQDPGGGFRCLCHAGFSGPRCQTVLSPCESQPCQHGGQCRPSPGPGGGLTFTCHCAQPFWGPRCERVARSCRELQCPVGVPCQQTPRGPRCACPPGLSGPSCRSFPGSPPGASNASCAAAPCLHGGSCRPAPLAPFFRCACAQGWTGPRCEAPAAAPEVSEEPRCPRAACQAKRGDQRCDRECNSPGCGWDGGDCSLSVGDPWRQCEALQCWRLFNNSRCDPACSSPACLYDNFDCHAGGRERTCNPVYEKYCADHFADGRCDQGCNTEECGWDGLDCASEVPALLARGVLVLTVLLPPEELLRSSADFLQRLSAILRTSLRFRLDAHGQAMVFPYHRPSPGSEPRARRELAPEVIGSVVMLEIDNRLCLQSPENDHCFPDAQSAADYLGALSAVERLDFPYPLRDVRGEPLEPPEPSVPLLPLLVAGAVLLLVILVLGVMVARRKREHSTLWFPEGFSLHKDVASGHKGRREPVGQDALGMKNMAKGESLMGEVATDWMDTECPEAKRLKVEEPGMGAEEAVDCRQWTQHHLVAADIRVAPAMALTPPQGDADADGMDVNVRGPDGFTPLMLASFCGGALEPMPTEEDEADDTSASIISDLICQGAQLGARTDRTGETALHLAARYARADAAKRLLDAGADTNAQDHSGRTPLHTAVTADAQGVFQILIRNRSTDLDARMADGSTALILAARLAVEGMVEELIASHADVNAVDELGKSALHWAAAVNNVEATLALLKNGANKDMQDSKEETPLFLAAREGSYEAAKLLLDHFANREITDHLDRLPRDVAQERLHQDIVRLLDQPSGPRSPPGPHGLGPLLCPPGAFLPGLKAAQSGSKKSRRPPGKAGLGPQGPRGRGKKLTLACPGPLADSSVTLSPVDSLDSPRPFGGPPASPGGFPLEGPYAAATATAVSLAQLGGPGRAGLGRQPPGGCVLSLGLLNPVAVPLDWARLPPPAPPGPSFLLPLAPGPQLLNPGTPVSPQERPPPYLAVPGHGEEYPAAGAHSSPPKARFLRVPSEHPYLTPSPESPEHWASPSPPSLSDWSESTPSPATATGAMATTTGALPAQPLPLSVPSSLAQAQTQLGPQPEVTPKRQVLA

| SMILES | composite z-score [1] | z-score [2] | z-score [3] | z-score [4] | composite z-score [5] | z-score [6] | composite z-score [7] | composite z-score [8] | composite z-score [9] | composite z-score [10] |
| --- | --- | --- | --- | --- | --- | --- | --- | --- | --- | --- |
| O=C1C=C[C@@H](O)[C@@H]2[C@@H]3C(=O)N(Cc4ccccc4)C(=O)[C@@H]3CC[C@@H]12 | -0.136 | 0.0129 (inactive) | -0.676 (inactive) | -0.795 (inactive) | 0.0218 | 0.575 (inactive) | -0.147 | 0.562 | 0.798 | -0.104 |
| CCN1C(=O)[C@H]2[C@H]3[C@H](O)[C@H](O)CC(=NO[C@@H]4O[C@H](COC(C)=O)[C@@H](OC(C)=O)[C@H](OC(C)=O)[C@H]4OC(C)=O)[C@@H]3CC[C@H]2C1=O | 1.29 | 0.461 (inactive) | 0.208 (inactive) | 0.47 (inactive) | 1.05 | 1.16 (inactive) | 0.015 | 0.597 | 1.03 | 0.0091 |
| CCOC(=O)[C@H](CC(C)C)NC(=O)CCC1CC(OC(=O)NCCc2ccc(F)cc2)CC2(CCCC(COC(=O)NCc3cccc(C(F)(F)F)c3)O2)O1 (stereo not given in full) | 1.49 | 0.643 (inactive) | 0.58 (inactive) | 0.603 (inactive) | 1.6 | 1.05 (inactive) | -0.103 | 0.584 | 0.722 | 0.0199 |
| CO[C@H]1COC(=O)CC=C[C@@H](C)COC(=O)[C@H]2CCCN2C(=O)CC=C[C@H]1C | 1.55 | 0.591 (inactive) | -0.74 (inactive) | 0.0488 (inactive) | 0.128 | 0.457 (inactive) | -0.194 | 1.86 | -0.341 | 0.0129 |
| CC(C)[C@H](NC(=O)OC(C)(C)C)[C@@H](O)CC(=O)C(C)(C)C | -0.377 | 0.24 (inactive) | 0.0646 (inactive) | 0.552 (inactive) | 0.0487 | 0.782 (inactive) | -0.215 | 0.838 | -0.0208 | 0.0514 |
| COC(=O)[C@@H]1CC[C@H](C)[C@@H](c2ccc(C)cc2)N1C(=O)c1ccc(C=NOC[C@H]2O[C@H](c3ccccc3)C=C[C@@H]2Oc2ccc(OC)cc2)cc1 | 0.391 | 0.456 (inactive) | 0.267 (inactive) | 0.0902 (inactive) | -0.703 | -0.234 (inactive) | -0.0977 | -0.0296 | 0.107 | -0.0682 |
| COC(=O)[C@@H]1CC[C@H](C)[C@@H](c2ccc(Br)cc2)N1C[C@H](O)CN=[N+]=[N-] | -0.164 | -0.209 (inactive) | -4.62 (inactive) | -2.03 (inactive) | 0.512 | 0.449 (inactive) | -0.181 | -0.133 | -0.0269 | -0.139 |
| CC(CCN1CCCCc2nc(C)c(C)cc21)=NOC[C@@H](O)[C@H]1O[C@@H]2OC(C)(C)O[C@@H]2[C@H]1O | 0.908 | -1.58 (inactive) | 0.186 (inactive) | -0.164 (inactive) | -0.428 | 0.579 (inactive) | -0.225 | 1.07 | 0.218 | -0.0179 |
| CC(=O)OC[C@H]1O[C@H](C#CCC2CCCCC2)C=C[C@@H]1OC(C)=O | 1.18 | 0.877 (inactive) | -15.5 (active) | -0.525 (inactive) | 1.17 | 1.1 (inactive) | -0.194 | 0.598 | 0.568 | 0.0698 |
| CC(C)=CCCC(C)=CCON=C1C[C@@H](O)[C@@H](O)[C@@H]2[C@@H]3C(=O)N(C4CCCCC4)C(=O)[C@@H]3CC[C@H]12 | 1.52 | 0.194 (inactive) | -0.312 (inactive) | -0.382 (inactive) | 0.341 | 0.474 (inactive) | -0.0575 | 1.07 | 0.789 | 0.0065 |
| O=C(NN=C1C[C@@H](O)[C@@H](O)[C@@H]2[C@@H]3C(=O)N(c4ccc(F)cc4F)C(=O)[C@@H]3CC[C@H]12)OCc1ccccc1 | 0.695 | -0.0025 (inactive) | -2.08 (inactive) | -1.69 (inactive) | 1.88 | 0.782 (inactive) | -0.0309 | 0.128 | 0.827 | 0.0443 |
| COC(=O)C(C(=O)OC)C1CCCC(=O)C1 (stereo not given) | -0.734 | 0.069 (inactive) | 0.389 (inactive) | 0.751 (inactive) | 0.291 | -0.195 (inactive) | -0.0362 | 0.365 | 0.655 | -0.0952 |
| CO[C@H]1COC(=O)[C@H](C)COC(=O)[C@@H](OCc2ccccc2)C=C[C@@H]1C | 0.855 | 0.138 (inactive) | -1.28 (inactive) | -0.876 (inactive) | -0.198 | 0.554 (inactive) | -0.241 | 1 | -0.732 | -0.188 |
| C#CCCCON=C1[C@H]2CCn3c(=O)n(Cc4cc5c(cc4Cl)OCO5)c(=O)n3[C@H]2[C@H](O)[C@@H]2O[C@H]12 | 0.0698 | 0.842 (inactive) | 1.28 (inactive) | 1.63 (inactive) | 0.0322 | 0.314 (inactive) | 0.147 | 0.508 | 0.836 | -0.191 |
| O=C1C2=CC[C@H]3C(=O)N(Cc4ccccc4)C(=O)[C@H]3[C@H]2[C@H](O)[C@@H]2O[C@H]12 | 0.0864 | -0.733 (inactive) | -2.12 (inactive) | -0.213 (inactive) | -1.23 | -0.559 (inactive) | -0.185 | -0.0873 | -0.95 | -0.125 |
| CC(C)[C@@H](OCc1ccccc1)[C@H](C)C=NO[C@@H](C)c1cn([C@H](CO)Cc2ccccc2)nn1 | 0.195 | -2.32 (inactive) | -3.21 (inactive) | -1.14 (inactive) | 0.559 | 0.96 (inactive) | -0.186 | 0.803 | 0.543 | -0.128 |
| CO[C@H]1COC(=O)[C@H](C)COC(=O)[C@H](C)NC(=O)CC=C[C@H]1C | 1.34 | -0.301 (inactive) | -0.296 (inactive) | -0.253 (inactive) | 0.449 | 0.828 (inactive) | -0.166 | 1.29 | 0.696 | -0.122 |
| CCOC(=O)CCN1C(=O)[C@H]2[C@H]3[C@H](O)[C@H](O)CC(=NO[C@@H]4O[C@H](CO)[C@@H](O)[C@H](O)[C@H]4O)[C@H]3CC[C@H]2C1=O | -0.145 | -0.703 (inactive) | 0.354 (inactive) | -0.387 (inactive) | 0.211 | 0.389 (inactive) | 0.0008 | 0.404 | 0.195 | -0.115 |
| CCN(CC)CC(O)CN1CCCCc2nc(C)c(C)cc21 (stereo not given) | 0.357 | -1.59 (inactive) | -1.34 (inactive) | -0.425 (inactive) | 0.657 | -0.0207 (inactive) | -0.343 | 0.454 | 0.431 | -0.0148 |
| O=C1CCCC=C1C(O)COCc1ccccc1 (stereo not given) | -0.544 | 0.249 (inactive) | -0.233 (inactive) | 0.456 (inactive) | -0.395 | 0.202 (inactive) | -0.212 | 0.022 | -0.256 | -0.142 |
| C#CCCCON=C1C[C@@H](O)[C@@H](O)[C@@H]2[C@@H]3C(=O)N(C[C@@H]4CCCO4)C(=O)[C@@H]3CC[C@H]12 | 0.81 | 0.426 (inactive) | 0.775 (inactive) | 0.749 (inactive) | 1.22 | 0.397 (inactive) | -0.134 | 0.463 | 0.607 | -0.0828 |
| CCOC(=O)[C@H](Cc1ccccc1)NC(=O)CCC1CC(OC(=O)NCc2ccc3c(c2)OCO3)CC2(CCCC(COC(=O)NCCc3ccc(Cl)cc3)O2)O1 (stereo not given in full) | 1.55 | -1.93 (inactive) | -0.616 (inactive) | 0.376 (inactive) | 1.78 | -0.698 (inactive) | -0.148 | 0.819 | 1.16 | -0.081 |
| CO[C@@H]1C=CCC(=O)N[C@@H](C)C(=O)OC[C@@H](OC)[C@H](C)C=CCC(=O)OC[C@H]1C | 1.37 | -0.563 (inactive) | -0.832 (inactive) | -0.333 (inactive) | -1.33 | 0.615 (inactive) | -0.124 | 1.89 | 0.312 | -0.0357 |
| C#CCCCON=C1C[C@@H](O)[C@@H](O)[C@@H]2[C@@H]3C(=O)N([C@@H](C)c4ccccc4)C(=O)[C@@H]3CC[C@@H]12 | -0.0587 | 0.837 (inactive) | 1.4 (inactive) | 1.26 (inactive) | -0.148 | 0.761 (inactive) | -0.161 | -0.225 | -0.746 | -0.1 |
| CCOC(=O)[C@H](CC(C)C)NC(=O)CCC1CC(OC(=O)NCc2ccc3c(c2)OCO3)CC2(CCCC(COC(=O)NCc3ccccc3)O2)O1 (stereo not given in full) | 0.974 | 0.177 (inactive) | 1.12 (inactive) | 0.0835 (inactive) | 1.83 | 0.314 (inactive) | -0.124 | 0.684 | 0.845 | -0.0978 |
| COC(OC)[C@@H](C)[C@H](OC)[C@@H](C)[C@H](OC)c1ccccc1 | -0.478 | -1.94 (inactive) | -0.656 (inactive) | -0.213 (inactive) | -1.37 | 0.17 (inactive) | 0.308 | 0.467 | 0.181 | -0.117 |
| CO[C@@H]1COC(=O)[C@@H]2CCCN2C(=O)[C@@H](C)COC(=O)CCC[C@H]1C | 1.55 | -1.86 (inactive) | -0.875 (inactive) | -0.815 (inactive) | 0.871 | -0.76 (inactive) | -0.176 | 0.456 | 0.525 | 0.158 |
| C[C@@H](c1ccccc1)N1C(=O)[C@H]2[C@H]3[C@H](O)[C@H](O)CC(=NOCc4ccccc4)[C@@H]3CC[C@H]2C1=O | -0.246 | 0.855 (inactive) | -0.293 (inactive) | 0.512 (inactive) | 0.379 | -0.125 (inactive) | 0.408 | -0.29 | -0.551 | -0.203 |
| CCN1C(=O)[C@H]2[C@H]3[C@H](O)[C@H](O)CC(=NOC[C@@H](O)[C@H]4O[C@@H]5OC(C)(C)O[C@@H]5[C@H]4O)[C@@H]3CC[C@H]2C1=O | -0.556 | 0.141 (inactive) | 0.234 (inactive) | 0.33 (inactive) | -0.0973 | 0.454 (inactive) | -0.159 | 0.0713 | -0.124 | -0.0685 |
